# In PubChem BioAssay (NCATS):
# Results filed as inconclusive are left out. A call without a number means that no potency is given here. Activity calls are given as the source filed them. Calls come from the whole dose curve.
# Columns and labels:
# [1] = Primary qHTS for inhibitors of SARS-S pseudo-typed particle cell entry (AID 1479145); details: outcome: dose series up to 57.1 µM unless noted; note: nearly all actives have a fitted effect of over 45% in size; note: potency is the fitted concentration of half-maximal effect
# [2] = Primary qHTS for Huh7 cytotoxicity: counterscreen for inhibitors of MERS-S pseudotyped particle cell entry (AID 1479147); details: outcome: dose series up to 57.1 µM unless noted; note: potency is the fitted concentration of half-maximal effect
# [3] = Primary qHTS for inhibitors of MERS-S pseudo-typed particle cell entry (AID 1479149); details: outcome: dose series up to 57.1 µM unless noted; note: nearly all actives have a fitted effect of over 60% in size; note: potency is the fitted concentration of half-maximal effect
# [4] = Primary qHTS for Vero E6 cytotoxicity: counterscreen for inhibitors of SARS-S pseudo-typed particle cell entry (AID 1479150); details: outcome: dose series up to 57.1 µM unless noted
# [5] = Primary qHTS to identify inhibitors of SARS-CoV-2 cell entry (AID 1645846); details: SARS-CoV-2 pseudovirus cell entry assay, luminescence; activity change, negative = inhibition: at 57.1 µM (top of the series) unless noted; note: nearly all actives have a fitted effect of over 45% in size; note: potency is the fitted concentration of half-maximal effect
# In short: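 Data are normalized to wells receiving SARS-CoV-2-S pseudoparticles and those given bald particles. Entry signal was luciferase luminescence in stable hACE2 Expi293F cells, 48 hr post-infection, after 1 hr compound pretreatment.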
# [6] = Cytotoxicity counterscreen for inhibitors of SARS-CoV-2 cell entry (AID 1645845); details: outcome: dose series up to 57.1 µM unless noted; note: nearly all actives have a fitted effect of over 50% in size; note: potency is the fitted concentration of half-maximal effect
# In short: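 Counterscreen run in the same HEK293-ACE2 line as the pseudotyped-particle entry assay, without particles. Viability after 48 h at 37 C was read as ATP luminescence, scaled between cell-containing and cell-free wells.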
SMILES,Potency [1],Potency [2],Potency [3],Potency [4],"activity change, negative = inhibition [5]",Potency [6],Potency [5]
CN(CCCCCCN(C)C(=O)Oc1ccc[n+](C)c1)C(=O)Oc1ccc[n+](C)c1,inactive,inactive,inactive,inactive,-28.5%,–,–
CS(=O)(=O)c1ccc([C@@H](O)[C@@H](COC(=O)CN)NC(=O)C(Cl)Cl)cc1,inactive,inactive,inactive,–,–,inactive,–
O=C(/C=C/c1cccc(S(=O)(=O)Nc2ccccc2)c1)NO,10 µM (active),inactive,inactive,–,-13.6%,12.6 µM (active),–
CC(C)CCCC(C)NC(C)C (configuration not stated),inactive,inactive,inactive,–,-25.3%,inactive,–
O=C(OCc1ccccc1)c1cccnc1,inactive,inactive,inactive,–,1.27%,inactive,–
CCCCCCCCCCCC[n+]1ccc2ccccc2c1,2.82 µM (active),inactive,5.62 µM (active),–,–,–,3.16 µM (active)
CN(C)c1ccc(C(=C2C=CC(=[N+](C)C)C=C2)c2c(O)c(S(=O)(=O)[O-])cc3cc(S(=O)(=O)O)ccc23)cc1,inactive,inactive,inactive,inactive,-12.7%,–,–
CCCC(=O)O[C@]1(C(=O)COC(C)=O)CC[C@H]2C3C[C@H](F)C4=CC(=O)C=C[C@]4(C)[C@@]3(F)[C@@H](O)C[C@@]21C (some centres not stated),inactive,inactive,inactive,inactive,-5.47%,–,–
OC[C@@H](O)C(O)[C@H](O)CO,inactive,inactive,inactive,inactive,2.94%,–,–
C#C[C@]1(O)CC[C@@H]2[C@@H]3CCC4=CCCC[C@@H]4[C@H]3C(=C)C[C@@]21CC,inactive,inactive,inactive,inactive,3.84%,–,–
CCC(C(=O)O)[C@H]1CC[C@H](C)[C@H]([C@@H](C)[C@H](O)[C@H](C)C(=O)[C@H](CC)[C@H]2OC3(C=C[C@@H](O)[C@]4(CC[C@@](C)([C@H]5CC[C@](O)(CC)[C@H](C)O5)O4)O3)[C@H](C)C[C@@H]2C)O1 (some centres not stated),3.98 µM (active),7.94 µM (active),0.891 µM (active),–,–,2.51 µM (active),0.794 µM (active)
CN1CCN(CCCN2c3ccccc3Sc3ccccc32)CC1,28.2 µM (active),31.6 µM (active),31.6 µM (active),–,–,–,31.6 µM (active)
